# Measured values reported in PubChem BioAssay (NCATS).
# Results filed as inconclusive are left out. Active and inactive are the calls of the source. The call rests on the fitted dose curve; in most records, active means well fitted inhibition curve with a large enough effect; inconclusive means small, poorly fitted or top-dose-only effect; inactive means flat fitted curve, though single readings scatter.
# Target: Phospholipid hydroperoxide glutathione peroxidase GPX4 (Homo sapiens) (UniProt P36969)
# Sequence (P36969 whole entry, looked up): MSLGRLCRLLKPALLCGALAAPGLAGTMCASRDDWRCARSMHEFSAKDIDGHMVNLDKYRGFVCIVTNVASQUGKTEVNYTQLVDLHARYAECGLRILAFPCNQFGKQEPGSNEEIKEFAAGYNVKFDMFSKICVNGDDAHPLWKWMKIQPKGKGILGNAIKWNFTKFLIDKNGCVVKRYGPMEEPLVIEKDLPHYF
# Assay: Primary qHTS Assay for Inhibitors of Recombinant Selenoprotein Glutathione Peroxidase 4 (GPX4) (AID 1845192); further: nearly all actives have a fitted effect of over 65% in size; on activity change, negative = inhibition: on the % scale 0 is the no-effect control and ±100 the full control effect
# Conditions: recombinant GPX4, GR-coupled NADPH fluorescence, 15 min; series mostly up to 50 µM; activity change, negative = inhibition: at the top concentration
# How it was run: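 Steps: GPX4 plus compound, 30 min RT; add GR/GSH/NADPH master mix; start with cumene hydroperoxide; read 340/450 nm fluorescence at 0 and 15 min. Finals were 200 nM GPX4, 1 mM GSH, 0.5 mM CHP, 0.5 mM NADPH, 100 nM GR.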
Compound,Potency,"activity change, negative = inhibition",outcome
COc1cc(N2CCC(N3CCN(C)CC3)CC2)ccc1Nc1ncc(Cl)c(Nc2ccccc2S(=O)(=O)C(C)C)n1,inactive,–,–
O=C(O)CCC1CCC(c2cc(F)ccc2F)(S(=O)(=O)c2ccc(Cl)cc2)CC1 (configuration not stated),–,-25% (inactive),–
Nc1ncnc2ccccc12,–,-8.17% (inactive),–
CC[C@]1(O)C[C@@H]2CN(CCc3c([nH]c4ccccc34)[C@@](C(=O)OC)(c3cc4c(cc3OC)N(C)[C@H]3[C@@](O)(C(=O)OC)[C@H](OC(C)=O)[C@]5(CC)C=CCN6CC[C@]43[C@@H]65)C2)C1,inactive,–,–
Oc1ccc(C2=Cc3ccc(O)cc3OC2)cc1,–,-20.1% (inactive),–
CCn1cc(C(=O)O)c(=O)c2ccc(C)nc21,inactive,–,–
CCn1c(C(=O)N(C2CC2)C2CC2)cc2c3c(ncn3C)c(Nc3cc(C)n(C)n3)nc21,inactive,–,–
CCNc1cc(NC2CCC(O)CC2)nc(Nc2ccc3c(ccn3Cc3ccccc3)c2)n1 (configuration not stated),–,–,inactive
CCOC(=O)C1=C(N)Oc2ccc(Br)cc2C1C(C#N)C(=O)OCC (configuration not stated),inactive,–,–
CN1[C@@H]2CCC[C@@H]1CC(NC(=O)c1nn(C)c3ccccc13)C2 (some centres not stated),inactive,–,–
CO[C@H]1C(=O)[C@]2(C)[C@@H](OC)C[C@H]3OC[C@@]3(OC(C)=O)[C@H]2[C@H](OC(=O)c2ccccc2)[C@]2(O)C[C@H](OC(=O)[C@H](O)[C@@H](NC(=O)OC(C)(C)C)c3ccccc3)C(C)=C1C2(C)C,inactive,–,–
O=C(Nc1cc(Cl)cc2c1[nH]c1cnccc12)c1cccnc1,–,-12.5% [at 27.8 µM] (inactive),–
CN1C[C@H]2c3ccccc3Oc3ccc(Cl)cc3[C@@H]2C1,–,-11.9% (inactive),–
CN(C)CCC(c1ccccc1)c1ccccn1 (configuration not stated),inactive,–,–
CC(C)[C@H](CO)Nc1nc(Nc2ccc(C(=O)O)c(Cl)c2)c2ncn(C(C)C)c2n1,inactive,–,–
CC(C)(C)COc1ccc(-n2cc(C(=O)O)cn2)cc1C#N,–,-16.5% (inactive),–
NS(=O)(=O)c1cccc2c1C(=O)c1cccc(O)c1C2=O,–,-20.7% (inactive),–
O=C(CCCCCCC(=O)Nc1ccccc1)NO,inactive,–,–
CC(C)(C(=O)NCC(F)(F)C(F)(F)F)C(=O)N[C@@H]1C(=O)Nc2ccccc2-c2ccccc21,–,–,inactive

Compound,Potency,"activity change, negative = inhibition",outcome
O=c1cc(-c2ccc(O)cc2)oc2cc(O)cc(O)c12,inactive,–,–
O=C(Nc1ccccc1Br)N[C@@H]1CCN(c2ccc(C(F)(F)F)cn2)C1,–,0.0426% (inactive),–
CCCNC(=O)NS(=O)(=O)c1ccc(Cl)cc1,inactive,–,–
Cc1cccc(Nc2nc(-c3ccncc3)cs2)c1,inactive,–,–
O=C(Nc1ccccc1-c1cn2c(CN3CCNCC3)csc2n1)c1cnc2ccccc2n1,inactive,–,–
O=C1C(Cl)=C(NCCN2CCOCC2)C(=O)c2ncccc21,–,-1.53% (inactive),–
c1ccc2c(Cc3c[nH]c4ccccc34)c[nH]c2c1,–,-22.4% (inactive),–
O=c1cc(CN2CCOCC2)occ1OCCCCCSc1ccnc2cc(C(F)(F)F)ccc12,–,-2.54% (inactive),–
O=C(O)c1ccccc1C(=O)Nc1ccc(-c2ccccc2)cc1,inactive,–,–
C[C@]12CCC3c4ccc(O)cc4CCC3C1CCC2=O (some centres not stated),–,-7.81% (inactive),–
CO[C@H]1C=CO[C@@]2(C)Oc3c(C)c(O)c4c(O)c(c5c(c4c3C2=O)NC2(CCN(CC(C)C)CC2)N=5)=NC(=O)C(C)=CC=C[C@H](C)[C@H](O)[C@@H](C)[C@@H](O)[C@@H](C)[C@H](OC(C)=O)[C@H]1C,–,-15.6% (inactive),–
O=C(O)CCc1nc(-c2ccccc2)c(-c2ccccc2)o1,inactive,–,–
COc1cc(N2CCC(N3CCN(C)CC3)CC2)ccc1Nc1ncnc(Nc2ccccc2S(=O)(=O)C(C)C)n1,inactive,–,–
COc1ccc(-c2coc3cc(O)cc(O)c3c2=O)cc1,–,-44.4% (inactive),–
COc1cc(Nc2ncc(F)c(Nc3ccc4c(n3)NC(=O)C(C)(C)O4)n2)cc(OC)c1OC,inactive,–,–
O=C(N[C@@H](c1ccccc1)[C@@H]1CCCCN1)c1cccc(C(F)(F)F)c1Cl,–,-11.5% (inactive),–
Cc1c(NC(=O)c2ccc(C(C)(C)C)cc2)cccc1-c1cn(C)c(=O)c(Nc2ccc(C(=O)N3CCOCC3)cc2)n1,–,-2.65% [at 27.8 µM] (inactive),–
O=C(O)c1cc(-c2ccccc2)nc2ccccc12,–,3.21% (inactive),–

# Target: Luciferin 4-monooxygenase (Photinus pyralis) (UniProt P08659)
# Assay: Primary firefly luciferase (FLuc) qHTS assay for identification of artifact compounds. (AID 1845220); further: nearly all actives have a fitted effect of over 60% in size; further: potency means the concentration at half of the fitted maximal effect;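 on activity change, negative = inhibition: plate controls were DMSO vehicle for no effect and no enzyme for full effect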
# Conditions: purified firefly luciferase, luminescence, 5 min; series mostly up to 54.1 µM; activity change, negative = inhibition: at the top concentration
# How it was run: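 Enzymatic FLuc inhibition assay: compounds pre-exposed to luciferin/ATP (10 uM each) for 15 min, then purified P. pyralis enzyme at 10 nM added. Read-out: luminescence at 5 min.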
Compound,outcome,"activity change, negative = inhibition",Potency
COc1cc(N2CCC(N3CCN(C)CC3)CC2)ccc1Nc1ncc(Cl)c(Nc2ccccc2S(=O)(=O)C(C)C)n1,inactive,–,–
CC[C@]1(O)C[C@@H]2CN(CCc3c([nH]c4ccccc34)[C@@](C(=O)OC)(c3cc4c(cc3OC)N(C)[C@H]3[C@@](O)(C(=O)OC)[C@H](OC(C)=O)[C@]5(CC)C=CCN6CC[C@]43[C@@H]65)C2)C1,–,4.02% (inactive),–
CCn1c(C(=O)N(C2CC2)C2CC2)cc2c3c(ncn3C)c(Nc3cc(C)n(C)n3)nc21,inactive,–,–
CCOC(=O)C1=C(N)Oc2ccc(Br)cc2C1C(C#N)C(=O)OCC (configuration not stated),–,–,inactive
CN(C)CCC(c1ccccc1)c1ccccn1 (configuration not stated),–,-7.55% (inactive),–
CC(C)[C@H](CO)Nc1nc(Nc2ccc(C(=O)O)c(Cl)c2)c2ncn(C(C)C)c2n1,–,-10.3% [at 25.7 µM] (inactive),–
O=C(CCCCCCC(=O)Nc1ccccc1)NO,–,-1% (inactive),–
CCCNC(=O)NS(=O)(=O)c1ccc(Cl)cc1,–,1.99% (inactive),–
O=c1cc(CN2CCOCC2)occ1OCCCCCSc1ccnc2cc(C(F)(F)F)ccc12,inactive,–,–
O=C(O)c1ccccc1C(=O)Nc1ccc(-c2ccccc2)cc1,–,–,23.9 µM (active)
CO[C@H]1C=CO[C@@]2(C)Oc3c(C)c(O)c4c(O)c(c5c(c4c3C2=O)NC2(CCN(CC(C)C)CC2)N=5)=NC(=O)C(C)=CC=C[C@H](C)[C@H](O)[C@@H](C)[C@@H](O)[C@@H](C)[C@H](OC(C)=O)[C@H]1C,–,-1.94% (inactive),–
O=C(O)CCc1nc(-c2ccccc2)c(-c2ccccc2)o1,inactive,–,–
COc1cc(N2CCC(N3CCN(C)CC3)CC2)ccc1Nc1ncnc(Nc2ccccc2S(=O)(=O)C(C)C)n1,–,3.63% (inactive),–
COc1cc(Nc2ncc(F)c(Nc3ccc4c(n3)NC(=O)C(C)(C)O4)n2)cc(OC)c1OC,–,-10.3% (inactive),–
Cc1c(NC(=O)c2ccc(C(C)(C)C)cc2)cccc1-c1cn(C)c(=O)c(Nc2ccc(C(=O)N3CCOCC3)cc2)n1,–,–,5.88 µM (active)
